For 36 molecules, composite z-score results are on record in PubChem BioAssay.

Tested on in the first test: not listed separately
The test can be described thus: probe aNOTCH2 binding on compound microarray – biochemical, small-molecule microarray, 635/667 nm fluorescence, primary screen (AID 1121).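 Further: score merges feature fluorescence read at 667 nm with its signal to noise.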 The following applies: higher = more signal.
For `CC(C)Cc1ccc(CN2CC[C@@H](NC(=O)c3ccccc3)C2)cc1`, the composite z-score was -0.109. The same measure, in the same setting: for `COCCOC(=O)N1C(=O)[C@@]2(c3cc(C#CC4=CCCCC4)ccc31)[C@H](c1ccc(O)cc1)N1[C@H](c3ccccc3)[C@H](c3ccccc3)OC(=O)[C@H]1[C@@H]2C(=O)N1CCc2cc(OC)c(OC)cc2C1` the value was -0.0454. Molecule `Cc1ccc(S(=O)(=O)N2[C@@H](c3ccccc3)C(C(=O)O)=CC[C@H]2c2ccc(F)cc2)cc1` had a composite z-score of -0.116. On the same count and under the same terms, in the case of `COc1ccc([Si](C)(C)[C@H]2[C@H](CC(=O)N3CCC[C@H]3CO)O[C@@]3(C(=O)N(Cc4cccc(N5CCCCC5=O)c4)c4ccccc43)[C@@H]2C)cc1` it was -0.161. Turning to `[N-]=[N+]=Nc1ccccc1C[C@@]1(C(=O)NCc2ccccc2)N=C(c2ccc(OCCCO)cc2)O[C@@H]1c1ccccc1`, the composite z-score came to 0.309.

Consider `[N-]=[N+]=NCc1ccccc1[C@H]1OC(c2ccc(OCCCO)cc2)=N[C@@]1(CCS(=O)(=O)c1ccccc1)C(=O)O`, for which the composite z-score was -0.118. On the same count and under the same terms, in the case of `CCOC(=O)C[C@H]1[C@H](OC(=O)c2cc3ccccc3oc2=O)[C@@H](NC(=O)Cc2ccc(OC)cc2)c2cc(OCCCO)ccc2N1C(=O)Cc1ccc(OC)cc1` it was -0.162. Still for that read-out and setting: in the case of `C=C(C(=O)CC[C@@H](OC(=O)c1ccccc1-c1ccccc1C(=O)O)c1cccc(OCCO)c1)C(C)C` it was -0.0402. Same read-out and setting: in the case of `COC(=O)[C@@]1(Cc2ccc(F)cc2)[C@@H]2C(=CC(=O)[C@H]2CC(=O)C(=O)N2CCCC2)CN1C(=O)c1ccccc1` it was 0.845. Take `CC(C)(C)OC(=O)CC[C@]1(C(N)=O)N=C(c2ccc(OCCCO)cc2)O[C@H]1c1ccccc1N=[N+]=[N-]`: the composite z-score is -0.084. Same read-out and setting: for `COc1ccc([Si](C)(C)[C@@H]2[C@@H](CC(=O)N3CCC[C@H]3CO)O[C@]3(C(=O)N(Cc4cccc(N5C(=O)c6cccc7cccc5c67)c4)c4ccccc43)[C@H]2C)cc1` the value was -0.166; for `COC(=O)C(CC#Cc1ccc2c(c1)[C@]1(C(=O)N2)[C@H](c2ccccc2OCCO)N2[C@H](c3ccccc3)[C@H](c3ccccc3)OC(=O)[C@H]2[C@@H]1C(=O)N1CCN(c2ncccn2)CC1)C(=O)OC`, -0.132; for `COc1ccc(C(=O)Nc2ccc(CN3C(=O)[C@]4(O[C@H](CC(=O)N(CCO)Cc5ccccc5)[C@@H]([Si](C)(C)c5ccc(OC)cc5)[C@@H]4C)c4ccccc43)cc2)cc1`, -0.193.

`COCCOC(=O)N1C(=O)[C@@]2(c3cc(C#CCCO)ccc31)[C@H](c1ccc(O)cc1)N1[C@H](c3ccccc3)[C@H](c3ccccc3)OC(=O)[C@H]1[C@@H]2C(=O)NC[C@H](O)c1ccccc1` displayed a composite z-score of -0.0858. Molecule `COc1ccc(NN2C(C(O)c3ccccc3)C=CC3C(=O)N(C4CCCCC4)C(=O)C32)cc1` (stereo not given) showed a composite z-score of -0.0047. The same measure, in the same setting: for `COc1ccc([Si](C)(C)[C@H]2[C@H](CC(=O)N(CCO)Cc3ccccc3)O[C@@]3(C(=O)N(Cc4ccc(N5C(=O)c6cccc7cccc5c67)cc4)c4ccccc43)[C@@H]2C)cc1` the value was -0.0928. With `COc1ccc([Si](C)(C)[C@H]2[C@H](CC(=O)N3CCC[C@H]3CO)O[C@@]3(C(=O)N(C)c4c(Br)cc(C)cc43)[C@@H]2C)cc1`, the composite z-score was 0.503. Still for that read-out and setting: for `COCCOC(=O)N1C(=O)[C@@]2(c3cc(C#CCCO)ccc31)[C@H](C(=O)N1CCN(c3ncccn3)CC1)[C@H]1C(=O)O[C@H](c3ccccc3)[C@H](c3ccccc3)N1[C@@H]2c1ccc(OCCO)cc1` the value was -0.0817; for `COc1ccc([Si](C)(C)[C@H]2[C@H](CCO)O[C@@]3(C(=O)N(Cc4ccccc4)c4ccc(NC(=O)[C@H](C)O)cc43)[C@@H]2C)cc1`, -0.0274. Molecule `COc1cc(CO)cc(I)c1O[C@H]1C=C(C(=O)NCCO)C[C@@H](N(CCN2CCOCC2)C(=O)C2CCCO2)[C@@H]1O` (stereo not given in full) yielded a composite z-score of -0.0684. On the same count and under the same terms, in the case of `O=C(c1ccccc1)N1Cc2ccccc2C[C@@]2(N=C(c3ccc(OCCCO)cc3)O[C@H]2c2ccccc2)C1=O` it was -0.0876; in that of `COCCCNC(=O)[C@@]1(Cc2ccccc2I)c2ccccc2C(=O)N(Cc2ccccc2OC)[C@H]1c1ccc(CO)cc1`, -0.14. For the molecule `CN(C)C(=O)[C@]1(CCS(=O)(=O)c2ccccc2)N=C(c2ccc(OCCCO)cc2)O[C@@H]1c1ccccc1CN=[N+]=[N-]`, the composite z-score was 0.139.

Regarding `C=CCC(OC(C)=O)[C@@H]1[C@@H](N(Cc2ccc(-c3ccccc3)cc2)C(=O)Cc2ccc(OC)cc2)c2cc(OCCCO)ccc2N1C(=O)c1ccc2ccccc2c1` (stereo not given in full), the composite z-score was -0.176.

Turning to `COc1cccc(C)c1NC(=O)O[C@H]1[C@H](OC(=O)Nc2ccccc2)[C@@H](OC(=O)Nc2ccccc2)[C@@H](OC)O[C@@H]1CO`, the composite z-score is -0.0811.

The target in another test is Carbonic anhydrase 2 (Homo sapiens) (UniProt P00918). The test can be described thus: compounds binding carbonic anhydrase 2 – biochemical, small-molecule microarray, Alexa647-labelled CAII, profiling panel (AID 1122). The settings on record: CAII-A647 binding fluorescence, higher = more signal.
In turn, `COC(=O)[C@@]1(Cc2ccc(OC)cc2)[C@@H]2[C@@H](CC(=O)[C@H]2CC(=O)C(=O)N(C)C)CN1C(=O)c1ccccc1` registered a composite z-score of 0.617. Same read-out and setting: for `COC(=O)C(CC#Cc1ccc2c(c1)[C@]1(C(=O)N2)[C@H](C(=O)N2CCCCCCC2)[C@H]2C(=O)O[C@H](c3ccccc3)[C@H](c3ccccc3)N2[C@@H]1c1ccc(OCCO)cc1)C(=O)OC` the value was 1.12; for `COc1ccc(CCNC(=O)[C@@]2(c3ccc([N+](=O)[O-])cc3)CC(=O)N(C3CCCCC3)[C@@H]2c2ccc(CO)cc2I)cc1`, 0.364. Same read-out and setting: in the case of `COc1c(C)cc(-c2cc3c(c(CCc4ccccc4)n2)[Si](C(C)C)(C(C)C)O[C@H]3c2ccccc2)cc1C` it was -0.121. The same measure, in the same setting: for `CCCCC(=C=CC[C@@H](O)c1ccccc1OCCO)C[C@@H](O)c1ccccn1` the value was 0.678. For `[N-]=[N+]=NCc1ccccc1C[C@]1(C(=O)N2CCCCC2)COC(c2ccc(OCCCO)cc2)=N1`, the composite z-score is 0.375. On to `COc1cccc(C)c1NC(=O)O[C@H]1[C@H](OC(=O)Nc2ccccc2-c2ccccc2)[C@@H](OC(=O)Nc2ccccc2-c2ccccc2)[C@@H](OC)O[C@@H]1CO`, for which the composite z-score came out at 0.712.

`O=C1C2C=CC(C(O)c3ccccn3)N(Nc3ccc([N+](=O)[O-])cc3)C2C(=O)N1c1ccccc1` (stereo not given): the composite z-score worked out at 0.592.

In turn, `CCOC(=O)C1=C[C@@H](C(C)(C)C)N(S(=O)(=O)c2ccc(C)cc2)[C@H]1c1ccc(OC)cc1` gave a composite z-score of 0.392. Same read-out and setting: in the case of `O=C1NC(=O)C2C1C=CC(C(O)C(c1ccccc1)c1ccccc1)N2Nc1ccccn1` (stereo not given) it was 0.809; in that of `CCCCCCc1nc(-c2ccc(OC)nc2)c(C)c2c1[Si](C(C)C)(C(C)C)OC2`, -0.195; in that of `CC(C)Cc1ccc(CN2CC[C@@H](NC(=O)c3ccccc3)C2)cc1`, -0.0412. `COCCOC(=O)N1C(=O)[C@@]2(c3cc(C#CC4=CCCCC4)ccc31)[C@H](c1ccc(O)cc1)N1[C@H](c3ccccc3)[C@H](c3ccccc3)OC(=O)[C@H]1[C@@H]2C(=O)N1CCc2cc(OC)c(OC)cc2C1` displayed a composite z-score of 0.468. Same read-out and setting: for `Cc1ccc(S(=O)(=O)N2[C@@H](c3ccccc3)C(C(=O)O)=CC[C@H]2c2ccc(F)cc2)cc1` the value was 0.893; for `COc1ccc([Si](C)(C)[C@H]2[C@H](CC(=O)N3CCC[C@H]3CO)O[C@@]3(C(=O)N(Cc4cccc(N5CCCCC5=O)c4)c4ccccc43)[C@@H]2C)cc1`, 0.462; for `[N-]=[N+]=Nc1ccccc1C[C@@]1(C(=O)NCc2ccccc2)N=C(c2ccc(OCCCO)cc2)O[C@@H]1c1ccccc1`, 0.645. Still for that read-out and setting: for `[N-]=[N+]=NCc1ccccc1[C@H]1OC(c2ccc(OCCCO)cc2)=N[C@@]1(CCS(=O)(=O)c1ccccc1)C(=O)O` the value was 0.754. The same measure, in the same setting: for `CCOC(=O)C[C@H]1[C@H](OC(=O)c2cc3ccccc3oc2=O)[C@@H](NC(=O)Cc2ccc(OC)cc2)c2cc(OCCCO)ccc2N1C(=O)Cc1ccc(OC)cc1` the value was 0.709. As for `C=C(C(=O)CC[C@@H](OC(=O)c1ccccc1-c1ccccc1C(=O)O)c1cccc(OCCO)c1)C(C)C`, the composite z-score was 0.555. Same read-out and setting: in the case of `COC(=O)[C@@]1(Cc2ccc(F)cc2)[C@@H]2C(=CC(=O)[C@H]2CC(=O)C(=O)N2CCCC2)CN1C(=O)c1ccccc1` it was 0.65; in that of `CC(C)(C)OC(=O)CC[C@]1(C(N)=O)N=C(c2ccc(OCCCO)cc2)O[C@H]1c1ccccc1N=[N+]=[N-]`, 0.791; in that of `COc1ccc([Si](C)(C)[C@@H]2[C@@H](CC(=O)N3CCC[C@H]3CO)O[C@]3(C(=O)N(Cc4cccc(N5C(=O)c6cccc7cccc5c67)c4)c4ccccc43)[C@H]2C)cc1`, 0.394. The same measure, in the same setting: for `COC(=O)C(CC#Cc1ccc2c(c1)[C@]1(C(=O)N2)[C@H](c2ccccc2OCCO)N2[C@H](c3ccccc3)[C@H](c3ccccc3)OC(=O)[C@H]2[C@@H]1C(=O)N1CCN(c2ncccn2)CC1)C(=O)OC` the value was 0.23; for `COc1ccc(C(=O)Nc2ccc(CN3C(=O)[C@]4(O[C@H](CC(=O)N(CCO)Cc5ccccc5)[C@@H]([Si](C)(C)c5ccc(OC)cc5)[C@@H]4C)c4ccccc43)cc2)cc1`, 0.541; for `COCCOC(=O)N1C(=O)[C@@]2(c3cc(C#CCCO)ccc31)[C@H](c1ccc(O)cc1)N1[C@H](c3ccccc3)[C@H](c3ccccc3)OC(=O)[C@H]1[C@@H]2C(=O)NC[C@H](O)c1ccccc1`, 0.529. On the same count and under the same terms, for `COc1ccc(NN2C(C(O)c3ccccc3)C=CC3C(=O)N(C4CCCCC4)C(=O)C32)cc1` (stereo not given) the value was 0.749; for `COc1ccc([Si](C)(C)[C@H]2[C@H](CC(=O)N(CCO)Cc3ccccc3)O[C@@]3(C(=O)N(Cc4ccc(N5C(=O)c6cccc7cccc5c67)cc4)c4ccccc43)[C@@H]2C)cc1`, 0.593. `COc1ccc([Si](C)(C)[C@H]2[C@H](CC(=O)N3CCC[C@H]3CO)O[C@@]3(C(=O)N(C)c4c(Br)cc(C)cc43)[C@@H]2C)cc1` came in with a composite z-score of 0.81. On the same count and under the same terms, in the case of `COCCOC(=O)N1C(=O)[C@@]2(c3cc(C#CCCO)ccc31)[C@H](C(=O)N1CCN(c3ncccn3)CC1)[C@H]1C(=O)O[C@H](c3ccccc3)[C@H](c3ccccc3)N1[C@@H]2c1ccc(OCCO)cc1` it was 0.621; in that of `COc1ccc([Si](C)(C)[C@H]2[C@H](CCO)O[C@@]3(C(=O)N(Cc4ccccc4)c4ccc(NC(=O)[C@H](C)O)cc43)[C@@H]2C)cc1`, 0.48.
